Reference: publication PMC7819943, “Rice protein-binding microarrays: a tool to detect cis-acting elements near promoter regions in rice”
The full ranking holds about 68,000 sequences; the median of “fluorescence intensity (a.u.)” is about 9,100, and the highest 2% start at about 16,000. The full list was thinned out, with the highest values kept by preference.

Each sequence was assayed against OsWRKY34 (Oryza sativa, UniProt Q0JBA9 1-250) (assay: protein-binding microarray (RPBM); PBS, 2% BSA, 51.3 ng/ul salmon testes DNA, 50 uM zinc acetate, 200 nM TF, 25 C, 1 h; high values mean tight binding). Details: protein: recombinant; tags: N-terminal polyhistidine and DsRed monomer fusion (pET32a); label: CyDye5-dUTP incorporated in the synthesized complementary strand; 3' TTTTT single-stranded linker to array surface; dsDNA, one strand shown.
In short: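 Transcription factors, each fused N-terminally to a polyhistidine tag and DsRed, were expressed in E. coli BL21-CodonPlus and purified on Ni–NTA. A custom Agilent array was made double-stranded by primer extension with Cy5-dUTP and blocked with 2% BSA. It was incubated with 200 nM protein in PBS, 2% BSA, salmon testes DNA and 50 µM zinc acetate at 25 °C for 1 h, then washed. The binding signal is per-feature fluorescence intensity (arbitrary units) read on an Axon 4000B scanner.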

Chain of OsWRKY34 (Q0JBA9 entry or part of it): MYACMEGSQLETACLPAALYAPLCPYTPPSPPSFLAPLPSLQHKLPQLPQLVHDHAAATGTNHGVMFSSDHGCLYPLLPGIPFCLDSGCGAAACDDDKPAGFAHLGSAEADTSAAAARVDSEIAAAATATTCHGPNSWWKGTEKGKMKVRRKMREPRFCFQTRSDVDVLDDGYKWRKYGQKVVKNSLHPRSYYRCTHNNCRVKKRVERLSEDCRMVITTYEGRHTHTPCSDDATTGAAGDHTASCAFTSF

Row | Sequence | binding signal
1 | ACATTTTGACTTTTGCCAAAGTCAAACTGCTTTAAGTTTGCGGAGTCACCTAGTGCAG | 11900 fluorescence intensity (a.u.)
2 | CCAAGGGTGGGGCCTCTCGTCGTCTCGTCTCCTCTCGTCTCGGAGTCACCTAGTGCAG | 20400 fluorescence intensity (a.u.)
3 | AACTTTACTTTTTCTCATAGTGTTGATTAGATATATGTTTCGGAGTCACCTAGTGCAG | 10600 fluorescence intensity (a.u.)
4 | ACCATTGATTTTTCAGTACGTGTTTGACCATTCGTCTTATCGGAGTCACCTAGTGCAG | 13300 fluorescence intensity (a.u.)
5 | CCATCTCCTTCAGCCTTCGCTTCATCTGGTCGAGCTCCTGCGGAGTCACCTAGTGCAG | 9080 fluorescence intensity (a.u.)
6 | TAGGGTTTGGATGGATAGGGTATATGAGGGTAATTTAGGCCGGAGTCACCTAGTGCAG | 8450 fluorescence intensity (a.u.)
7 | ACCGTTGACTTTTTAGCACATGTTTGACCGCTCGTCTTATCGGAGTCACCTAGTGCAG | 54800 fluorescence intensity (a.u.)
8 | TTGACTTTTTTAAACATGTTTAACTGTTCGTCTTATTAAACGGAGTCACCTAGTGCAG | 8820 fluorescence intensity (a.u.)
9 | ATTTTATCACCCTGCTTAGAGTTTCGCCCGGAGCCATGAACGGAGTCACCTAGTGCAG | 10700 fluorescence intensity (a.u.)
10 | CTTGCTCGTTGTAACTGTTTAATCTATTATGTTTTTTTTTCGGAGTCACCTAGTGCAG | 11000 fluorescence intensity (a.u.)
11 | TGTTAAAACACCCTTTTTCACTTTTCTAGCCGTTCACTTTCGGAGTCACCTAGTGCAG | 9280 fluorescence intensity (a.u.)
12 | GCCTCCATCCACCTCGCCCATCCCTACACTCTACTACTCCCGGAGTCACCTAGTGCAG | 8670 fluorescence intensity (a.u.)
13 | TCACCCCGCCGCCGCCATCCAGGCGCCGACGACCTCCCATCGGAGTCACCTAGTGCAG | 8840 fluorescence intensity (a.u.)
14 | CATCTCCTCCGTTTTCCGCGCACATGTTTTTTAAACTGCTCGGAGTCACCTAGTGCAG | 10400 fluorescence intensity (a.u.)
15 | ATCCCGCTTATCCCACTTCTAATTCATTTTTTCTTTTAAACGGAGTCACCTAGTGCAG | 10900 fluorescence intensity (a.u.)
16 | GCGGCGGGGTTCCTATCCATGGTTTTTTCGGGCTTGTCCACGGAGTCACCTAGTGCAG | 18900 fluorescence intensity (a.u.)
17 | ACTCGTTGACCAAAGGGAGTGGAGTTTGAAAGGGTGGGAGCGGAGTCACCTAGTGCAG | 14600 fluorescence intensity (a.u.)
18 | CTCCCTCCATCCCAAAATGTTTGACGCCGTTGACTTTTTACGGAGTCACCTAGTGCAG | 15900 fluorescence intensity (a.u.)
19 | AACGTACCACTCCCGTGGGCCGGACCAACACTCCTTCCCACGGAGTCACCTAGTGCAG | 9510 fluorescence intensity (a.u.)
20 | ACGCGCGCTACATTCTCCACCTCTCCACCATTCCAAACTGCGGAGTCACCTAGTGCAG | 9850 fluorescence intensity (a.u.)

Row | Sequence | binding signal
21 | CCTTGGGCTGTTTTACCATGGTTTTTGCACACGTGGATGACGGAGTCACCTAGTGCAG | 10100 fluorescence intensity (a.u.)
22 | GGCTCCAAATCATCTGCCTTCATTGTCAGGCTTCAGTAATCGGAGTCACCTAGTGCAG | 10400 fluorescence intensity (a.u.)
23 | CGATGTGATTTAGTGAAAAATTTTAGGGTGGGCTAAACAGCGGAGTCACCTAGTGCAG | 11500 fluorescence intensity (a.u.)
24 | ATTTTGCCCCTTGTTGATCACCACAGAAGAACATGTGCTACGGAGTCACCTAGTGCAG | 9790 fluorescence intensity (a.u.)
25 | GGCTTACCCAAGAATAACGATCCAACTTGGGGAGGGAGGGCGGAGTCACCTAGTGCAG | 10000 fluorescence intensity (a.u.)
26 | CTCCGCCGTCGCGTCCCCGCCGCCGCCGCCCGCCTTCCCCCGGAGTCACCTAGTGCAG | 9960 fluorescence intensity (a.u.)
27 | AAATTTAGGTGGAGGGGTGTGGGCGGTTTCGTGCAAAAATCGGAGTCACCTAGTGCAG | 19100 fluorescence intensity (a.u.)
28 | TTACTATACTATTAATATCTGATCACACCTGTCATACACACGGAGTCACCTAGTGCAG | 9710 fluorescence intensity (a.u.)
29 | GATCTTGTGCACCTTACAAATTACATTGCCGACCATAAAACGGAGTCACCTAGTGCAG | 9320 fluorescence intensity (a.u.)
30 | TGAGTTGTTTTGTTGATAGGTATAGATATGAATCGAATTACGGAGTCACCTAGTGCAG | 8950 fluorescence intensity (a.u.)
31 | AATTATTTTCATTTGCTAAGTTACTATTTCGCATTTTTTTCGGAGTCACCTAGTGCAG | 8650 fluorescence intensity (a.u.)
32 | ATCTGTATCTTTGTTTATTTTTTTTATTTTTCTCCCATTTCGGAGTCACCTAGTGCAG | 10600 fluorescence intensity (a.u.)
33 | ATCCCCAGCCTCCAATACCGGTCCCGTGCTTGTTTTTCTTCGGAGTCACCTAGTGCAG | 9470 fluorescence intensity (a.u.)
34 | CCGCCATCGCCGCCGCCATCCGTTGACCATGGCTTCAGCCCGGAGTCACCTAGTGCAG | 18900 fluorescence intensity (a.u.)
35 | GTCCAGTGGACCAACCGGGTCACGGTCTCACGTGCCAAAGCGGAGTCACCTAGTGCAG | 8710 fluorescence intensity (a.u.)
36 | TGCGGATGGGATGGAGAGCGCAGGAGGGGTGGGTTGTTGTCGGAGTCACCTAGTGCAG | 10800 fluorescence intensity (a.u.)
37 | AATGATGTTGTTGACTTTTAAAATAACGTATGGCCGTTCACGGAGTCACCTAGTGCAG | 8770 fluorescence intensity (a.u.)
38 | CGTTGAGTTGGTTTAGGGGTGGACTGATTTGCCTTTGCCCCGGAGTCACCTAGTGCAG | 12900 fluorescence intensity (a.u.)
39 | AATTCGGGGTTTGGGGCCGCGGAGGGGTGCTTACGTGAGTCGGAGTCACCTAGTGCAG | 15100 fluorescence intensity (a.u.)
40 | GTTTGTGGTTCAGTTTTTGTCCCCATGGGTCTCTTAGCGGCGGAGTCACCTAGTGCAG | 9120 fluorescence intensity (a.u.)

Row | Sequence | binding signal
41 | AATTTTGTATATTCGTTTGCACGTTTTTAAAACTCCTAAACGGAGTCACCTAGTGCAG | 65500 fluorescence intensity (a.u.)
42 | TTAGGTGTTTTGTAGTAGTGTAATGGGGCATATTCGTGGGCGGAGTCACCTAGTGCAG | 8270 fluorescence intensity (a.u.)
43 | AAGGTGGGGTCATCATAAATATTTTTTAAGTGAAAATTTTCGGAGTCACCTAGTGCAG | 9840 fluorescence intensity (a.u.)
44 | GGAGATACGGCGAGGGGAGGGGACGGAGGGGCGGGGTGCGCGGAGTCACCTAGTGCAG | 24700 fluorescence intensity (a.u.)
45 | GTTGGGGTTCGTCGTCTTGGTCTTGGGTCTTCTTCGTCCCCGGAGTCACCTAGTGCAG | 11600 fluorescence intensity (a.u.)
46 | CCGTGTTGTCGTTCCTCCAAATTTGTACCGTTTTCCCTCTCGGAGTCACCTAGTGCAG | 8770 fluorescence intensity (a.u.)
47 | TCCGCTCGTTCCTCTCCCGACGAGGGTGGGTGGGGTGGGGCGGAGTCACCTAGTGCAG | 22700 fluorescence intensity (a.u.)
48 | TAATGTATGACGCCGTTGACTTTTTAACTAACGTTTGACCCGGAGTCACCTAGTGCAG | 28700 fluorescence intensity (a.u.)
49 | ATTTCTAGTCATGCCCGATAACCACTCCGGCACGACCACGCGGAGTCACCTAGTGCAG | 8150 fluorescence intensity (a.u.)
50 | TGGGGATGCGGGGTGGCGCGGGAGGAGGGAGAGGACGGAGCGGAGTCACCTAGTGCAG | 8670 fluorescence intensity (a.u.)
51 | ACTCACCTCTCTCATCTTTCGTGCACACATTTTTCAATTTCGGAGTCACCTAGTGCAG | 17700 fluorescence intensity (a.u.)
52 | ATAGTACGAATGGTTAGCCCAAAAGTCAGTGTCTTCATTCCGGAGTCACCTAGTGCAG | 10300 fluorescence intensity (a.u.)
53 | ATATGTTGTTTGACTTTTTTCATAGTCAGAAGTCTATTGGCGGAGTCACCTAGTGCAG | 19000 fluorescence intensity (a.u.)
54 | TTTCCTCCGTCCCTGAGCTGTACTCGCGCCAATCAATCATCGGAGTCACCTAGTGCAG | 9570 fluorescence intensity (a.u.)
55 | CCTGTTGCTGCTCTGTGCCTCTGCTCTGCTCCTTGACTTCCGGAGTCACCTAGTGCAG | 11300 fluorescence intensity (a.u.)
56 | TTGGATCGTTTGCTTTTCTTTGCCTTTCTTTTGGATTTCTCGGAGTCACCTAGTGCAG | 11700 fluorescence intensity (a.u.)
57 | TGATTTTTTTTTTGTTTCACAGTGCACAGACCAATGTTTCCGGAGTCACCTAGTGCAG | 8320 fluorescence intensity (a.u.)
58 | AGGCGAGCGAGGCGGGTGGGCGGGGAGCGAACCAACGACGCGGAGTCACCTAGTGCAG | 8840 fluorescence intensity (a.u.)
